Compounds with a hit are over-represented: about 4% of the library has one in this group of screens.
Mtb betalactam: beta-lactam sensitization of Mtb H37Rv; M. tuberculosis H37Rv growth with meropenem, percent inhibition; inhibition, % at 25 µM; 330,000 compounds, 0.27% hits; call rule not given here;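 note: growth measured after seven days incubation then overnight dye step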
MazF activator: MazEF (E. coli) toxin RNase activation; FAM/BHQ RNA-DNA oligo cleavage fluorescence, 5 h; activation, % at 20 µM; 350,000 compounds, 0.32% hits; AID 504720; in the data active = activation above about 50%
Target sequence (P0AE70 whole entry, looked up): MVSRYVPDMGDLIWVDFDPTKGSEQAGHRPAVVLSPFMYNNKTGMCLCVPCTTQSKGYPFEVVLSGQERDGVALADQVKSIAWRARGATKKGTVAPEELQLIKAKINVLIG
Mtb FBA inh: Mtb fructose-bisphosphate aldolase inhibition; P9WQA3; purified M. tuberculosis FBA, fluorescence read-out; inhibition, % at 1 µM; 360,000 compounds, 2.3% hits; in the data active = inhibition above about 27%
Target sequence (P9WQA3 whole entry, looked up): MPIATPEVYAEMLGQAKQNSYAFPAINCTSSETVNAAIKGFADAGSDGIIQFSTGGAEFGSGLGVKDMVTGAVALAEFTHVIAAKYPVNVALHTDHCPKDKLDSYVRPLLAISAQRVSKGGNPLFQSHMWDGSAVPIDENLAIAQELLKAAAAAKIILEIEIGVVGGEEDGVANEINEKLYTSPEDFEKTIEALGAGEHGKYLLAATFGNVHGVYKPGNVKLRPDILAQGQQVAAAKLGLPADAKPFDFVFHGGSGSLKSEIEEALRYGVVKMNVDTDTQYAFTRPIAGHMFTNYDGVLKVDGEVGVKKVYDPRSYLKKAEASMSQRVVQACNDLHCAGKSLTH
CCHFV vOTU inh: CCHFV vOTU protease inhibition; Pep-AMC fluorescence; inhibition, % at 11.5 µM; 370,000 compounds, 0.55% hits
GDH-TPI counter: GDH-TPI coupled enzyme inhibition counter-screen | GDH-TPI coupled enzyme counterscreen, NADH absorbance | 360,000 compounds, 1.2% hits | inhibition, % at 4.8 µM
Each line names hits and unclear results; the compound was inactive in the other large screens. Cut-off read from the data, not from the text of the source, unless noted: active = inhibition above about 30%; inactive = the rest.

CCCCC[C@@H](C)N1C[C@H](COCc2ccccc2)Oc2cc(N3CC[C@@H](N(C)C)C3)ccc2S1(=O)=O	none (no result: Mtb betalactam, MazF activator, Mtb FBA inh, GDH-TPI counter)
O=C(CN1C(=O)S/C(=C\c2ccccc2Cl)C1=O)NCCCn1ccnc1	GDH-TPI counter 35
COc1ccc(S(=O)(=O)N2CCC(C(=O)NCCC(=O)Nc3ccc(Cl)cc3)CC2)cc1	MazF activator 55
N=c1c(S(=O)(=O)c2ccc(Cl)cc2)cc2c(=O)n3ccccc3nc2n1CC1CCCO1 (stereo not given)	none (no result: CCHFV vOTU inh)
N=C1/C(=C/c2coc3ccccc3c2=O)C(=O)N=C2SC(c3ccco3)=NN12	none (no result: CCHFV vOTU inh)
COC(=O)c1cc2nc(-c3ccccc3)cc(C)n2n1	none
COc1ccc(/C=N/NC(=O)c2nnn(-c3nonc3N)c2-c2cccs2)cc1OC	GDH-TPI counter 69
CN=CC1=C(O)c2ccccc2C1=O	GDH-TPI counter 35
COC(=O)[C@H](C(C)C)N(CCc1cn(CC2CCCCC2)nn1)S(=O)(=O)c1ccccc1Br	none (no result: Mtb betalactam, MazF activator, Mtb FBA inh, GDH-TPI counter)
CN1CC=C(c2ccccc2)N(c2ccc(Cl)cc2)C1=O	none (no result: Mtb betalactam, MazF activator, Mtb FBA inh, GDH-TPI counter)
N=C1/C(=C\c2coc3ccccc3c2=O)C(=O)N=C2SC(c3ccncc3)=NN12	GDH-TPI counter 32.1
Cc1ccc(N=C2NC(=O)/C(=C/c3cccs3)S2)cc1C	MazF activator 54
CCc1cc2cc(C)ccc2nc1SCC(=O)N1CCN(C(=O)c2ccco2)CC1	none
Cc1ccc(/C=N/NC(=O)c2ccoc2C)s1	none
COC(=O)C1CN(CCc2ccccc2)CCS(=O)(=O)N1Cc1ccccc1 (stereo not given)	none (no result: Mtb betalactam, MazF activator, Mtb FBA inh, GDH-TPI counter)
C=CCN1C(=O)/C(=C/c2ccc(Br)s2)C(=O)NC1=S	MazF activator 72
O=C(N/N=C/c1ccc(O)c([N+](=O)[O-])c1)C(O)(c1ccccc1)c1ccccc1	GDH-TPI counter 35.3
CC(C)C[C@H](NC(=O)c1ccc(Cl)cc1Cl)C(=O)N1CCC[C@H]1C(=O)NCc1ccccc1	none (no result: Mtb betalactam, MazF activator, Mtb FBA inh, GDH-TPI counter)
Cn1c(-c2ccsc2)c(-c2cccs2)c2cc(-c3ccc4[nH]ccc4c3)ccc21	none
Cc1cc(/C=N/NC(=O)c2ccncc2)c(C)n1-c1ccccc1	none
CN(C)c1ccc(C2N(c3ccc(F)cc3)C(=O)C3CCCN32)cc1 (stereo not given)	GDH-TPI counter 39.6
CCOc1cc(/C=N\NC(=O)c2ccc(C)nc2)cc([N+](=O)[O-])c1O	GDH-TPI counter 49
CC(C)CN1CN2Cc3cc(F)ccc3C2CS1(=O)=O (stereo not given)	none (no result: Mtb betalactam, MazF activator, Mtb FBA inh, GDH-TPI counter)
COc1ccccc1/C=N/NC(=S)NCc1ccco1	GDH-TPI counter 38
CCN(CC)c1ccc(C(=O)n2cnc3ccccc32)cc1	GDH-TPI counter 40 (no result: Mtb betalactam)
COC(=O)C(NC(=O)c1ccccc1)=C1C=C(C)OC(C)=C1	GDH-TPI counter 31
O=C(NCCc1c[nH]c2ccccc12)OCc1cn(Cc2ccc(F)cc2F)nn1	none (no result: Mtb betalactam, MazF activator, Mtb FBA inh, GDH-TPI counter)
CC1(C)CC(=O)C2=C(C1)NC(=O)NC2c1ccccc1 (stereo not given)	none
O=C(NCCc1ccccc1)OCc1cn(Cc2ccccc2Cl)nn1	none (no result: Mtb betalactam, MazF activator, Mtb FBA inh, GDH-TPI counter)
COc1cc(CN(C(=O)c2ccco2)C2CCS(=O)(=O)C2)cc(OC)c1OC (stereo not given)	none
Cc1cccc(NC(=O)CN2C(=O)N/C(=C\c3ccc(N4CCOCC4)cc3)C2=O)c1	GDH-TPI counter 31
CC(C)(C)c1ccc(/C=N/NC(=S)Nc2cccnc2)cc1	none (no result: MazF activator, Mtb FBA inh, CCHFV vOTU inh, GDH-TPI counter)
COc1ccc(-c2cnnc(N/N=C/c3ccc(OC)c(OC)c3)n2)cc1	GDH-TPI counter 54
Cc1cc(=O)oc2cc(OC(=O)c3nn(C(C)C)c(=O)c4ccccc34)ccc12	Mtb FBA inh active
COc1ccc(/C=N/NC(=S)NC2CCS(=O)(=O)C2)cc1OC (stereo not given)	GDH-TPI counter 41
C[n+]1ccccc1/C=C/c1ccc(F)c(F)c1	GDH-TPI counter 35
O=C(N/N=C/c1ccc(Br)s1)c1ccco1	GDH-TPI counter 66
COc1ccc(/C=C2\CC3(OC(=O)C4CCCC4)CCCN2C3)cc1 (stereo not given)	none (no result: Mtb betalactam, MazF activator, Mtb FBA inh, GDH-TPI counter)
COc1ccc(OC)c(S(=O)(=O)N(CCc2ccc(OC)c(OC)c2)Cc2cccs2)c1	none (no result: Mtb betalactam, MazF activator, Mtb FBA inh, GDH-TPI counter)
Cc1ccc2c(c1)C1CS(=O)(=O)N(Cc3ccc(F)cc3)CN1C2 (stereo not given)	none (no result: Mtb betalactam, MazF activator, Mtb FBA inh, GDH-TPI counter)
CCN1C/C(=C/c2cccs2)c2nc3ccccc3c(C(=O)O)c2C1	none
O=c1[nH]c2cc3c(cc2cc1CN(CCO)S(=O)(=O)c1ccccc1)OCCO3	GDH-TPI counter 37 (no result: CCHFV vOTU inh)
Brc1ccc(-c2cn3nc4c(nc3n2)CCCC4)cc1	none
Cc1ccc(C(=O)CC(SCC(=O)O)c2ccc([N+](=O)[O-])cc2)cc1 (stereo not given)	none
O=C(O)c1cc(-c2cc(C(=O)O)c3ccccc3n2)nc2ccccc12	none (no result: MazF activator, Mtb FBA inh, CCHFV vOTU inh, GDH-TPI counter)
COc1ccc(C(=O)N/N=C/c2sc(=O)n(Cc3cccc(C(=O)O)c3)c2Cl)cc1	GDH-TPI counter 35.8
Cn1c(O)c(C=Nc2ccccc2)c(=O)n(C)c1=O	GDH-TPI counter 46.3
NC(N)=NS(=O)(=O)c1ccc(NC(=S)NC(=O)/C=C/c2ccco2)cc1	GDH-TPI counter 57
CC(C)(C)OC(=O)N1CCC[C@@H]1C(=O)N1CCC[C@@H]1C(=O)NCc1ccccc1	none (no result: Mtb betalactam, MazF activator, Mtb FBA inh, GDH-TPI counter)
CC1CCC(C(C)C)C(=O)/C1=C/c1ccc(N)cc1 (stereo not given)	GDH-TPI counter 36.4
Cc1cc(NCCCn2ccnc2)n2c(nc3ccccc32)c1C#N	Mtb FBA inh 70
O=c1oc2ccccc2cc1-c1nc(-c2cccs2)cs1	MazF activator 141.4
COc1ccc(N/N=C(/C#N)S(=O)(=O)c2nsc(C)c2C#N)cc1	GDH-TPI counter 38
O=C(COc1ccc([N+](=O)[O-])cc1)N/N=C/c1cc([N+](=O)[O-])ccc1N1CCOCC1	GDH-TPI counter 48
CCN1C(=O)/C(=C\N(C)C)NC1=S	GDH-TPI counter 34
CCN(CC)CCCNC(=O)/C(=C\c1cccn1C)NC(=O)c1cccs1	GDH-TPI counter 35
COC(=O)C1CN(Cc2ccc(OC)cc2)CCS(=O)(=O)N1Cc1ccc(C(F)(F)F)cc1 (stereo not given)	none (no result: Mtb betalactam, MazF activator, Mtb FBA inh, GDH-TPI counter)
COc1ccc(C2C(C(=O)N3CCOCC3)CC(=O)N2c2ccc(OC)cc2)cc1 (stereo not given)	none (no result: Mtb betalactam, MazF activator, Mtb FBA inh, GDH-TPI counter)
O=C(NCCc1ccccc1)c1coc(=O)c(Br)c1	GDH-TPI counter 41.4
COc1ccccc1C(=O)NCc1ccco1	none
COC(=O)C[C@@H]1CC[C@@H]2[C@H](COc3ccc(NC(=O)c4ccc(F)c(F)c4)cc3C(=O)N2C)O1	none (no result: Mtb betalactam, MazF activator, Mtb FBA inh, GDH-TPI counter)
COc1cc(NC(=O)C2CCCN(S(=O)(=O)c3cccs3)C2)cc(OC)c1 (stereo not given)	none (no result: Mtb betalactam, MazF activator, Mtb FBA inh, GDH-TPI counter)
COc1ccc(CNC(=O)c2cnc3scc(C)n3c2=O)cc1	none
C/C(=N/N=C(/C)c1cccs1)c1cccs1	none
Cc1cccn2c(=O)c3cc(C(=O)NCCc4ccccc4)c(=N)n(CCCn4ccnc4)c3nc12	Mtb FBA inh 128.8
CCC[C@@H](NS(=O)(=O)c1ccc(C)cc1)C(=O)Oc1ccc2c3c(c(=O)oc2c1)CCC3	Mtb FBA inh active
CCOC(=O)[C@]12CCCCC/C=C\1N(Cc1ccc(OC)cc1)C(=O)[C@H]2CC(=O)NCCCCc1ccccc1	none (no result: Mtb betalactam, MazF activator, Mtb FBA inh, GDH-TPI counter)
N#Cc1nc(-c2ccc(OCc3ccc(Cl)cc3)cc2)oc1N1CCOCC1	none
CCOC(=O)CC[C@@H]1CC[C@]2(CCCN(C(=O)C3CCCC3)C2)O1	none (no result: Mtb betalactam, MazF activator, Mtb FBA inh, GDH-TPI counter)
